This is a sample that favours compounds with a hit; in the whole collection about 19% have one here.
DT40 TDP1 CPT – growth inhibition of DT40 Tdp1-/-;hTDP1 cells with camptothecin (screen for TDP1 inhibitors). chicken DT40 Tdp1-/-;hTDP1 cells + 20 nM CPT, ATP luminescence, 48 h. Potency, µM (doses to about 46.2 µM), most hits filed as inhibitors. 420,000 compounds, 12% hits. AID 686979; also: nearly all actives have a fitted effect of over 55% in size
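Chicken DT40 Tdp1-/- cells stably complemented with human TDP1 were seeded at 400 cells/well in medium containing 20 nM camptothecin, exposed to pin-transferred compounds, and grown at 37 °C for at least 48 hr. Viability was read as ATP luminescence.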
TGFb inhibitor – blocks TGF-b signaling; HepG2 CAGA-GFP TGF-b/SMAD3 reporter, GFP fluorescence, 18 h; TGF-beta stimulated, 500 pg/mL final; Potency, µM (highest dose often 46.1 µM), actives largely listed as inhibitors; 410,000 compounds, 1.2% hits; AID 588855; also: nearly all actives have a fitted effect of over 65% in size
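Read-out: total well GFP (ex488/em500-530) summed from mean per-cell fluorescence. Cells: HEPG2 CAGA-GFP, 1% FBS DMEM, 18 h at 37 degrees C with 500 pg/mL final TGF-beta. Unstimulated wells served as the full-inhibition control; stimulated DMSO wells = 0%.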
DT40 TDP1 no CPT – qHTS for Inhibitors of human tyrosyl-DNA phosphodiesterase 1 (TDP1): qHTS in cells in absence of CPT | 420,000 compounds, 15% hits | Potency, µM (top dose mostly 46.2 µM), hits mostly inhibitors | DT40 Tdp1-/- hTDP1 cells, no CPT, ATP luminescence, 48 h; also: nearly all actives have a fitted effect of over 55% in size
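Readout: luminescence from CellTiter-Glo after 30 min in the dark at RT. Cells: DT40 Tdp1-/- with stable hTDP1, 400/well. Exposure: compounds alone, ≥48 hr, 37 °C.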
ASM inhibitor – blocks human secretory acid sphingomyelinase | P17405 | placental ASM, HMU-PC fluorogenic substrate, 60 min | Potency, µM (top dose mostly 57.5 µM), actives largely listed as inhibitors | 340,000 compounds, 0.006% hits | AID 504937
Target sequence (P17405 47-631 limits assumed): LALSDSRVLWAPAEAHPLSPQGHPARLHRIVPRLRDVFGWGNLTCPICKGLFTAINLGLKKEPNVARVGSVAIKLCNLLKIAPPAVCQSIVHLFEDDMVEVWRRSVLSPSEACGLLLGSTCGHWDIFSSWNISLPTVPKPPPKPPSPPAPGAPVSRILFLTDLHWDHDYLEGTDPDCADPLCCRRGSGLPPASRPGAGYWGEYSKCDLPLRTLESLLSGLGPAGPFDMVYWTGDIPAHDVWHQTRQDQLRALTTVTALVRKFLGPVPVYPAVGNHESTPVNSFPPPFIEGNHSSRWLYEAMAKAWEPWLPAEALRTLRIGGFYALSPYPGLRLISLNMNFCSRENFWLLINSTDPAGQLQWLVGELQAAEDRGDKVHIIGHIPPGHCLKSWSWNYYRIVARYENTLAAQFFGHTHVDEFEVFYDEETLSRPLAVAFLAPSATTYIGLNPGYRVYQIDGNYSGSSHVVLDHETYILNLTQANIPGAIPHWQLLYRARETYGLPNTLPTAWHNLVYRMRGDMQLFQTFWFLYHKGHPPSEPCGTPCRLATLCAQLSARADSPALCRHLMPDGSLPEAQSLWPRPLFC
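qHTS format. ASM enzyme prepared from human placenta hydrolyses the fluorogenic substrate HMU-PC0 (9 uM final) over 60 min at 37 °C after a 10 min compound preincubation.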
HepG2 viability – counter-screen for TGF-b inhibitors: cytotoxicity in HepG2 cells. HepG2 CAGA-GFP viability, ATP luminescence, 18 h. Potency, µM (doses to about 46.1 µM), actives largely listed as cytotoxic. 410,000 compounds, 0.76% hits
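CellTiter-Glo luminescence gave cytotoxicity after 18 hours at 37 degrees C. The cells were HepG2 CAGA-GFP in 1% FBS DMEM, stimulated with 500 pg/mL TGF-beta after compound addition. %Activity was normalised to no-cell wells (complete cell-killing) and DMSO (no toxicity), and curves were fitted and classified.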
IL-1B inflam inh – blocks inflammasome-driven IL-1 beta release; THP-1 LPS/ATP IL-1B secretion, AlphaLISA, 16 h; stronger effect = lower value; activity change, % at 57.5 µM; 360,000 compounds, 4.7% hits; in the data active = activity change below about -50%; inconclusive = mostly about -30% to -49%
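THP-1 cells pretreated 1 hr with compounds (up to 57.5 uM final), then stimulated with LPS (250 ng/mL final) plus ATP (1.25 mM final); secreted IL-1B measured by AlphaLISA after 16 hr, decreased signal indicating inhibition.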
A number is an active result; i = inactive; ? = inconclusive; nt = no result given. Unless noted, calls follow the shape of the dose curve; as a rule, active = well fitted curve in the direction sought with a large enough effect; inconclusive = small, poorly fitted or top-dose-only effect, or another doubt; inactive = no such curve, though single readings can be large; an effect the other way counts as inactive or inconclusive.

SMILES	DT40 TDP1 CPT	TGFb inhibitor	DT40 TDP1 no CPT	ASM inhibitor	HepG2 viability	IL-1B inflam inh
COc1cc(C(=O)Nc2ccc3ccccc3c2)cc(OC)c1OC	?	i	0.65µM	i	i	i
Cc1ccc(NC(=O)Cn2c(-c3nonc3N)nc3ccccc32)c(Br)c1	i	i	?	nt	i	nt
CCOC(=O)c1ccccc1NC(=O)Cn1c(=O)n(-c2ccc(CC)cc2)c(=O)c2c(C)c(C(=O)N(C)C)sc21	8.2µM	i	12µM	nt	i	nt
COc1cc(C2C(C#N)=C(N)N(Nc3ccccc3)C3=C2C(=O)CC(C)(C)C3)ccc1OCc1ccccc1 (stereo not given)	?	?	20.6µM	i	i	?
Cc1ccc(O)c(-c2[nH]ncc2C(=O)c2ccc(Cl)cc2)c1	i	i	i	i	i	-86
COc1ccc(CCNc2oc(COc3ccc(Cl)cc3)nc2C#N)cc1OC	13µM	?	12µM	nt	i	nt
CC(=O)Oc1ccccc1Cn1c(C)c(C(=O)NCc2cccc([N+](=O)[O-])c2)sc1=O	?	?	20.6µM	nt	i	i
COc1ccc(NC(=O)c2cc(S(=O)(=O)N3CCCC3)c[nH]2)cc1	i	?	i	i	2.51µM	i
CCCN(CCC)CCNC(=O)c1sc2nc3n(c(=O)c2c1C)CCCCC3	?	i	i	nt	i	nt
Cc1cc(NC(=O)CS(=O)(=O)c2cn(Cc3cccc(F)c3)c3ccccc23)no1	?	i	?	i	i	-55
O=C(c1cn(-c2ccccc2)nc1-c1ccncc1)n1nnc2ccccc21	16µM	i	i	i	i	i
Cc1ccccc1C(=O)Nc1cccc(NC(=O)c2cccnc2)c1	i	i	i	i	i	i
Oc1ccc(-c2cc(-c3ccc(O)cc3)nc(-c3ccccc3)n2)cc1	?	?	?	i	i	-98.3
Cc1sc2ncnc(Sc3ccccc3C(=O)Nc3ccc(C#N)cc3)c2c1C	21µM	i	21µM	i	i	i
COc1cc(NC(=O)c2c(F)c(F)c(OC)c(F)c2F)ccc1NC(=O)c1cccs1	21µM	i	18µM	i	i	i
Cc1ccc(CNC(=O)c2cccn2-c2nnc(N3CCCCC3)s2)cc1	20.6µM	7.94µM	23.1µM	nt	i	nt
CC(C)[C@@H](C(=O)NCC1CCCO1)N1C(=O)N2CCc3c([nH]c4ccccc34)[C@@]2(C)C1=O (stereo not given in full)	i	i	?	i	i	i
CN(C)CC1CCC/C(=C/c2ccc(Cl)cc2)C1=O (stereo not given)	0.517µM	?	0.581µM	i	i	i
Cc1ccc(Nc2ncnc3onc(C)c23)cc1Cl	?	i	?	nt	i	nt
CCOc1ccc(CN2C(=O)c3ccccc3C2=O)cc1C(=O)N1CCC(C(N)=O)CC1	i	i	i	i	i	i
CCNC(=O)NC(=O)CSc1ccc(S(=O)(=O)N(C)C2CCCCC2)cn1	?	i	i	i	i	i
CCC(=O)N1CCc2cc(S(=O)(=O)NCCC(=O)NCc3ccc(F)cc3)ccc21	i	i	?	i	i	i
N#Cc1cn(CCCOc2ccccc2)c2ccccc12	9.2µM	i	23µM	i	i	i
Cc1nnc(N2CCCC(C(=O)Nc3ccccc3C(F)(F)F)C2)c2nn(-c3ccccc3)c(C)c12 (stereo not given)	18µM	i	18µM	nt	i	nt
O=C(Cc1ccccc1)NC(CSSCC(NC(=O)Cc1ccccc1)C(=O)O)C(=O)O (stereo not given)	i	i	i	i	i	i
SMILES	DT40 TDP1 CPT	TGFb inhibitor	DT40 TDP1 no CPT	ASM inhibitor	HepG2 viability	IL-1B inflam inh
Cc1nc2ccccc2c(=O)n1CCN1CCOCC1	i	i	i	i	i	i
Cc1cccc(C)c1OCc1cc(C(=O)NCc2cn(C)nc2C)no1	18µM	i	?	i	i	i
CC1CCCN(C(=O)c2cccc(S(=O)(=O)N3CCCc4ccccc43)c2)C1 (stereo not given)	10µM	?	10µM	i	i	i
O=C(Nc1ncccn1)c1cc(-c2cccc(Br)c2)nc2ccccc12	?	i	?	i	i	?
CCOc1cc(N2CCOCC2)c(OCC)cc1NC(=O)COC(=O)c1ccc(Cl)nc1	i	i	i	i	i	i
O=C(Nc1nc(-c2ccc(F)cc2)cs1)C1CCN(C(=O)c2ccc(F)cc2)CC1	6.5µM	?	5.8µM	i	i	-84
O=C(NC(Cc1c[nH]c2ccccc12)C(=O)NCc1ccc(F)cc1)OCc1ccccc1 (stereo not given)	?	i	?	i	i	i
O=C(NCCNC1CCC(c2ccccc2)CC1)c1cccs1 (stereo not given)	?	i	?	i	i	-72.1
Cc1ccc(S(=O)(=O)NC2(C(F)(F)F)NC(=O)N(Cc3ccccc3)C2=O)cc1 (stereo not given)	i	i	i	i	i	i
Cn1c(-c2ccc(F)cc2)cnc1NCc1ccccc1F	i	i	23µM	i	i	i
CC(C)Oc1ccc2ccccc2c1CNC[C@H]1O[C@@H](n2ccc(=O)[nH]c2=O)[C@H](O)[C@@H]1O	i	i	i	nt	i	i
Cn1c(-c2cccc(Br)c2)n[nH]c1=O	i	i	i	i	i	i
C[C@H](CO)NC(=O)c1[nH]cnc1C(=O)Nc1ccc(CNC(=O)OC(C)(C)C)cc1	i	i	?	nt	i	i
ON=C1c2ccccc2-c2ccc(O)cc21	?	?	i	i	i	?
Cc1ncc(CN2CCN(CCC(C)C)C(CCO)C2)s1 (stereo not given)	i	i	i	i	i	i
CCC(C)[C@@H](CN(N=O)[C@@H](Cc1ccccc1)CN(C)N=O)N(CCc1ccccc1)N=O (stereo not given in full)	16µM	i	21µM	i	i	i
Cc1cccc(-c2cc3nc(C)cc(NCCCN(C)C)n3n2)c1	?	i	?	i	i	-100.6
Cn1cc(C(=O)C(=O)N2CCCc3ccccc32)c2ccccc21	16µM	i	13µM	i	i	i
Cc1cc([N+](=O)[O-])nn1CC(=O)c1ccccc1	i	i	i	i	i	i
Cc1cccc(NC(=O)COC(=O)CN2C(=O)c3ccccc3C2=O)c1	i	i	i	nt	i	i
O=C(NCCO)C(=O)Nc1cc2c3c(c1)CCN3C(=O)CC2	i	i	i	i	i	i
CC(C)(C)c1ccc(-n2ncc3c2CCCC3NC(=O)CN2CCCC2=O)cc1 (stereo not given)	18.4µM	i	16.4µM	i	12.6µM	i
Cc1ccc(Cn2nnc3c(=O)[nH]c(C4CCN(S(=O)(=O)c5ccccc5F)CC4)nc32)cc1	i	?	i	i	i	-61

Compound activity as filed in PubChem.
